Data as given in ChEMBL document CHEMBL4513216, “Probing the Open Global Health Chemical Diversity Library for Multistage-Active Starting Points for Next-Generation Antimalarials” (ACS Infect Dis, 2020).
In all, about 68,000 compounds went through this assay and about 2,700 (4%) showed an effect of 50% or more. The sample holds strong results, similar compounds and a random draw of the others, so the mix is not that of the screen.

tested on: Plasmodium berghei; assay: Screen against P. berghei liver stage (PbLuc), transformed with Luciferase, at 2uM; type: functional, HepG2; settings: tested at 2 uM

Point of comparison: `COc1cccc(Cl)c1C(C(=O)O)N1CCC(O)(c2cccnc2)CC1` (centres undefined), INHIBITION -4.09%. Against it:
- Cc1nc(C2CCCN(C(=O)CCCn3cccn3)C2)sc1C (centres undefined) — higher, 15.67%
- O=C(c1ccc2[nH]ccc2c1)N1CC[C@@H]2CN(CC3CC3)CCO[C@@H]2C1 — higher, 12.83%
- CCS(=O)(=O)N1CCc2cc(C(=O)N(C)C)c(NCC3CC3)nc2CC1 — higher, 27.08%
- COC(=O)COc1cc(NCc2c(C)noc2C)c(Cl)cc1C — lower, -55.9%
- NC(=O)COc1ccc(CN2CCC(O)(CN3CCCCC3)C2)cc1Cl (centres undefined) — lower, -32.93%
- Cc1cnn(C2CN(CC(=O)NCCc3ccsc3)C2)c1 — lower, -21.39%
- O=C(CCC1CCCO1)NCc1ccc(Br)cc1F (centres undefined) — higher, 1.52%
- Cc1cc(C(=O)O)c2c(Br)cccc2n1 — lower, -34.12%
- COCCCN1Cc2cccc(NC(=O)c3cc(F)ccc3F)c2C1 — lower, -9.01%
- CCc1nnsc1C(=O)N1CCCC1c1c(C)nn(C)c1OC (centres undefined) — lower, -12.75%
- COc1ccc(C(C(=O)O)N2CCC(O)(c3cccnc3)CC2)cc1F (centres undefined) — lower, -38.97%
- COc1ccc(C(C(=O)O)N2CCC(O)(c3cccnc3)CC2)cc1Cl (centres undefined) — higher, 55.39%
- Cc1ccc(C(=O)N2C[C@H]3CCC[C@@]3(COCc3cccnc3)C2)s1 — lower, -5.01%
- O=C(CC1CCCCC1)N1CCC(c2ncc3c(n2)CCNC3)CC1 — higher, 6.4%
- CCCC(=O)N1CCC(c2ncc3c(n2)CCNC3)CC1 — higher, 5.15%
- CCC(=O)N1CCC(c2ncc3c(n2)CCNC3)CC1 — higher, 95.75%
- COc1c[nH]c(C(=O)N2CCN(c3ccc(Cl)cc3)CC2)cc1=O — higher, 5.28%
- COc1ccc(C(O)CN2CC(n3nc(C)cc3C)C2)cc1 (centres undefined) — higher, -1.02%
- Cc1cc(C)n(C2CN(CC(O)c3ccc(S(C)(=O)=O)cc3)C2)n1 (centres undefined) — higher, -3.06%
- Cc1cc(C)n(C2CN(CC(O)COc3ccc(F)cc3)C2)n1 (centres undefined) — higher, 12.31%
- Cc1cc(C)n(C2CN(CC(O)c3ccc(F)cc3)C2)n1 (centres undefined) — lower, -26.11%
- Cc1cc(C)n(C2CN(CC(O)c3cc(F)ccc3F)C2)n1 (centres undefined) — higher, 53.98%
- Cc1cc(C)n(C2CN(CC(O)c3ccc(C(F)(F)F)cc3)C2)n1 (centres undefined) — higher, 56.02%
- O=C(c1cnnn1-c1ccccc1)N1CCCC(c2ccn[nH]2)C1 (centres undefined) — lower, -44.17%
- O=C(c1ccco1)N1C[C@@H]2CCN(c3cccnc3)C[C@@H]2C1 — lower, -19.54%
- CCN(CC)C(=O)C(c1ccccc1)N1CCn2c(C)nnc2C1 (centres undefined) — higher, 63.95%
- CCc1nnc2n1CCN(C(C(=O)N(CC)CC)c1ccccc1)C2 (centres undefined) — higher, 47.85%
- Cc1nnc2n1CCN(C(C(=O)N1CCCCC1)c1ccccc1)C2 (centres undefined) — lower, -40.65%
